# Records with an inconclusive call do not appear. Entries that show only a call come without a potency. Activity calls are given as the source filed them. Calls come from the whole dose curve; as a rule, active = well fitted cell-killing curve with a large enough effect in the repeat runs; inconclusive = weak or mixed curves, or effect the other way; inactive = no such curve, though single readings can be large or run the other way.
# Assay: qHTS assay to identify small molecule antagonists of the glucocorticoid receptor (GR) signaling pathway - cell viability counter screen (AID 720693); note: nearly all actives have a fitted effect of over 55% in size
# Details: GR-bla HeLa viability, CellTiter-Glo luminescence, 18 h, with 5 nM dexamethasone present; series mostly up to 58.5 µM
# From the text: National Center for Advancing Translational Sciences [NCATS]
# NIH Chemical Genomics Center [NCGC]
# U.S. Environmental Protection Agency [EPA]
# National Institutes of Environmental Health Sciences [NIEHS]
# National Toxicology Program [NTP]
# U.S. Food and Drug Administration [FDA]
# The Glucocorticoid receptor (GR) is one of the members of the nuclear receptor family of ligand-dependent transcription factors. GR plays a critical role in carbohydrate, protein and lipid metabolisms and programmed cell death. CellSensor GR-bla HeLa cell line (Invitrogen) contains a beta-lactamase reporter gene under the control of the glucocorticoid response element stably integrated into HeLa cells, a cervical cancer cell line that expresses glucocorticoid receptor. The activation of the reporter gene under culture conditions can be detected by fluorescence intensity. This cell line has been used to screen the Tox21 10K compound library and to identify the compounds that inhibit the GR signaling. The cytotoxicity of the Tox21 compound library against the GR-bla HeLa cell line was tested in parallel by measuring the cell viability using CellTiter-Glo assay in the same wells.
# Tox21 Assay Protocol Summary:
# The GR-bla HeLa cells were dispensed at 1500 cells/5 ul/well in 1536-well black wall/clear bottom plates using a Multidrop Combi (ThermoFisher Scientific, Waltham, MA) dispenser. After the assay plates were incubated at a 37 C/5% CO2 incubator for 4 hours, 23 nL of compounds dissolved in DMSO, positive controls or DMSO only was transferred to the assay plate by a pintool station (Kalypsys, San Diego, CA), followed by addition of 1 uL of dexamethasone (5 nM, final concentration in the well). The plates were incubated at 37 C for 18 hours. After 1 uL of LiveBLAzerTM B/G FRET substrate was added using a Flying Reagent Dispenser (Aurora Discovery, San Diego, CA), the plates were incubated at room temperature (RT) for 2 hours, and fluorescence intensity was measured by an Envision plate reader (PerkinElmer, Shelton, CT). After measurement of bla assay, 3 ul CellTiter-Glo (Promega, Madison, WI) was added to measure the cytotoxicity and the plates were then incubated at RT for 30 min. The luminescence was measured using a ViewLux (Perkin Elmer) plate reader.
row,SMILES,Potency
1,C=CCN=C=S,inactive
2,COP(=S)(OC)Oc1ccc(SC)c(C)c1,inactive
3,[N-]=[N+]=CC(=O)OC[C@H](N)C(=O)O,inactive
4,FC(F)(F)c1ccc(Cl)cc1,inactive
5,CCNc1nc(Cl)nc(NC(C)C)n1,inactive
6,O=P1(NCCCl)OCCCN1CCCl (stereo not given),inactive
7,C[C@H]1C(=O)O[C@@H]2CCN3CC=C(COC(=O)[C@](C)(O)[C@]1(C)O)[C@H]23,inactive
8,O=C(O)C(Br)Br,inactive
9,Sc1ccccc1,inactive
10,C[C@]12CC[C@H](O)CC1=CC[C@@H]1[C@@H]2CC[C@]2(C)C(=O)CC[C@@H]12,inactive
11,CSc1nnc(C(C)(C)C)c(=O)n1N,inactive
12,COC(C)(C)CCCC(C)C/C=C/C(C)=C/C(=O)OC(C)C (stereo not given),inactive
13,O=C(O)c1cc(Oc2ccc(C(F)(F)F)cc2Cl)ccc1[N+](=O)[O-],inactive
14,CN(C)NC(=O)CCC(=O)O,inactive
15,CNC(=O)O/N=C(\SC)C(=O)N(C)C,inactive
16,ClC(Cl)c1ccccc1,inactive
17,Cc1cc(O)ccc1Cl,inactive
18,CCCOC(=O)c1ccccc1C(=O)OCCC,inactive
19,CC(C)(C)C(=O)CCl,inactive
20,CC(=O)/C=C/c1ccccc1,inactive

row,SMILES,Potency
1,Nc1nc(N)nc(NC2CC2)n1,inactive
2,Cc1cccc(N)c1,inactive
3,CN(C)C(=O)Cl,inactive
4,NNc1ccccc1,inactive
5,c1ccc2c(c1)CCCC2,inactive
6,Nc1ccc([As](=O)(O)O)cc1,inactive
7,Cc1ccc(O)c(C)c1,inactive
8,O=C/C=C/c1ccccc1,inactive
9,Cc1cccc(C)c1NC(=O)CN1CCCC1=O,inactive
10,COP(=S)(OC)SCN1C(=O)c2ccccc2C1=O,inactive
11,C=C(C)C(=O)OCC(CC)CCCC (stereo not given),inactive
12,CC[N+](=O)[O-],inactive
13,Cc1ccc(N=C=O)cc1N=C=O,inactive
14,CN1C(=O)CCS(=O)(=O)C1c1ccc(Cl)cc1 (stereo not given),inactive
15,COc1nc(NC(C)C)nc(NC(C)C)n1,inactive
16,Oc1c(Br)cc(Br)cc1Br,inactive
17,CN(C)CCC#N,inactive
18,Nc1ccc(N)cc1,inactive
19,C=CC#N,inactive
20,CC(C)c1cccc(C(C)C)c1O,inactive
